# Test results from PMC11062922 (Nature Chemical Biology, 2023).
# Like-named read-outs stand apart in the source and are kept apart here.
# Experiments:
# Design in all cases: species or system human, MV4-11 + K-562 + COLO205 + SK-N-BE2 + OVCAR-8
# GSK3A = conditions: read-out: apparent Kd; compound concentrations:100 nM and 1000 nM (sheet 'Samples'); n = 1
# GSK3B = conditions: read-out: apparent Kd; compound concentrations:100 nM and 1000 nM (sheet 'Samples'); n = 1
# SIK2 = conditions: read-out: apparent Kd, n = 1
# TNK2 = conditions: read-out: apparent Kd, n = 1
# ACVR1 = conditions: read-out: apparent Kd, n = 1
# CDKL5 = conditions: read-out: apparent Kd, n = 1
# ZAK = conditions: read-out: apparent Kd, n = 1
# CDK16 = conditions: read-out: apparent Kd, compound concentrations: 100 nM and 1000 nM (sheet 'Samples'), n = 1
# CSK = conditions: read-out: apparent Kd, compound concentrations: 100 nM and 1000 nM (sheet 'Samples'), n = 1
# EPHA1 = conditions: read-out: apparent Kd, compound concentrations: 100 nM and 1000 nM (sheet 'Samples'), n = 1
# LYN = conditions: read-out: apparent Kd, compound concentrations: 100 nM and 1000 nM (sheet 'Samples'), n = 1
# ACAD11 = conditions: read-out: apparent Kd; compound concentrations:100 nM and 1000 nM (sheet 'Samples'); n = 1
# DYRK1A = conditions: read-out: apparent Kd; compound concentrations:100 nM and 1000 nM (sheet 'Samples'); n = 1
# DDR1 = conditions: read-out: apparent Kd, n = 1
# FLT3 = conditions: read-out: apparent Kd; compound concentrations:100 nM and 1000 nM (sheet 'Samples'); n = 1
# EGFR = conditions: read-out: apparent Kd; compound concentrations: 100 nM and 1000 nM (sheet 'Samples'), CATDS: 5.5544990287731598E-2; n = 1
# MAP2K5 = conditions: read-out: apparent Kd; compound concentrations: 100 nM and 1000 nM (sheet 'Samples'), CATDS: 4.6114067598033499E-2; n = 1
# [1] = compound concentrations:100 nM and 1000 nM (sheet 'Samples')
smiles,measurement,setting,value
Cl.Cn1c(=O)c(Cc2ccc(F)cc2F)cc2cnc(NC3CCOCC3)nc21 [RO3308757-001],potency estimated from few doses,GSK3A,484 nM
same,potency estimated from few doses,GSK3B,745 nM
same,potency estimated from few doses,SIK2; [1],812 nM
same,potency estimated from few doses,TNK2; [1],230 nM
COc1cccc(-c2c[nH]c3c(N/N=C/c4ccncc4)ncnc23)c1 [GW814408X],potency estimated from few doses,ACVR1; [1],1370 nM
same,potency estimated from few doses,CDKL5; [1],1300 nM
same,potency estimated from few doses,GSK3A,133 nM
same,potency estimated from few doses,GSK3B,112 nM
same,potency estimated from few doses,SIK2; [1],1180 nM
same,potency estimated from few doses,ZAK; [1],1540 nM
CC(C)c1nc(-c2cccc(NS(=O)(=O)c3c(F)cccc3F)c2F)c(-c2ccnc(Nc3ccc(N4CCOCC4)nc3)n2)s1 [GSK2008607A],potency estimated from few doses,CDK16; CATDS: 3.1735932444665597E-2,424 nM
same,potency estimated from few doses,"CDKL5; compound concentrations: 100 nM and 1000 nM (sheet 'Samples'), CATDS: 1.9051705210026099E-2",1650 nM
same,potency estimated from few doses,CSK; CATDS: 4.1008032947333198E-2,262 nM
same,potency estimated from few doses,EPHA1; CATDS: 2.5663443213215401E-2,679 nM
same,potency estimated from few doses,LYN; CATDS: 2.5134529621639101E-2,715 nM
same,potency estimated from few doses,"TNK2; compound concentrations: 100 nM and 1000 nM (sheet 'Samples'), CATDS: 3.47729479590888E-2",355 nM
O=S(=O)(c1ccc(-c2ccnc3[nH]ccc23)cc1)N1CCCC1 [GSK846226A],potency estimated from few doses,ACAD11,693 nM
CC(=O)c1c(-c2ccncc2)[nH]c(-c2ccncc2)c1C [GW493036X],potency estimated from few doses,CDKL5; [1],1670 nM
same,potency estimated from few doses,DYRK1A,53.7 nM
same,potency estimated from few doses,GSK3A,400 nM
same,potency estimated from few doses,GSK3B,535 nM
CNc1nccc(-c2c(-c3ccc(F)cc3)ncn2C2CCN(C)CC2)n1 [SB-222903],potency estimated from few doses,DDR1; [1],348 nM
Nc1nc(N)c2nc(-c3ccccc3)[nH]c2n1 [SKF-12778],potency estimated from few doses,ACAD11,1290 nM
same,potency estimated from few doses,FLT3,1070 nM
CS(=O)(=O)Cc1ccc(Nc2nccc(-c3c(-c4cccc(NC(=O)c5c(F)cccc5F)c4)nn4ccccc34)n2)cc1 [GSK323543A],potency estimated from few doses,"DDR1; compound concentrations: 100 nM and 1000 nM (sheet 'Samples'), CATDS: 5.7176748718511097E-2",1930 nM
same,potency estimated from few doses,EGFR,2130 nM
same,potency estimated from few doses,LYN; CATDS: 6.3006631754301101E-2,1440 nM
Fc1cc(Cl)ccc1Nc1ccnc2cc(-c3ccc(CN4CCOCC4)o3)ccc12 [GW560109X],potency estimated from few doses,EPHA1; CATDS: 7.1072488518175297E-2,699 nM
same,potency estimated from few doses,"SIK2; compound concentrations: 100 nM and 1000 nM (sheet 'Samples'), CATDS: 7.4326552669870996E-2",630 nM
COc1cc2ncn(-c3cc(OCc4ccncc4)c(C(N)=O)s3)c2cc1OC [GSK336313A],potency estimated from few doses,ACAD11,1400 nM
Cc1cc(O)cc(C)c1/C=C/c1cncc(-c2nn[nH]n2)c1.Cl [GW441806A],potency estimated from few doses,"ACVR1; compound concentrations: 100 nM and 1000 nM (sheet 'Samples'), CATDS: 0.132778001486796",85.5 nM
same,potency estimated from few doses,MAP2K5,1310 nM
same,potency estimated from few doses,"SIK2; compound concentrations: 100 nM and 1000 nM (sheet 'Samples'), CATDS: 4.4020639379416998E-2",1540 nM
CC(=O)N1CCN(c2ccc(Nc3nccc(-c4sc(C(C)C)nc4-c4cccc(NS(=O)(=O)c5cccc(Cl)c5)c4)n3)cn2)CC1 [GSK1660437A],potency estimated from few doses,CDK16; CATDS: 4.5005275972449597E-2,1070 nM
same,potency estimated from few doses,CSK; CATDS: 5.27130468240418E-2,741 nM
same,potency estimated from few doses,"ZAK; compound concentrations: 100 nM and 1000 nM (sheet 'Samples'), CATDS: 3.4947671861574499E-2",2310 nM
